Inconclusive results are not listed. A call without a number means that no potency is given here. Activity calls are given as the source filed them. Calls come from the whole dose curve; as a rule, active = well fitted inhibition curve with a large enough effect; inconclusive = small, poorly fitted or top-dose-only effect; inactive = no such curve, though single readings can be large or run the other way.
Assay: Counterscreen qHTS for small molecule stabilizers of the endoplasmic reticulum resident proteome: GLuc-NoTag assay (AID 1508627)
Settings: Gaussia luciferase NoTag secretion counterscreen, luminescence, thapsigargin 100 nM for final 4 h; series mostly up to 76.4 µM
Source text: Assay Provider: Brandon K. Harvey Ph.D.
National Institute on Drug Abuse, National Institutes of Health, Baltimore, MD
Endoplasmic reticulum (ER) dysregulation is associated with human pathologies including neurodegenerative, cardiovascular, muscular, and diabetic conditions. Maintenance of ER calcium is critical for functions of the ER and its depletion can lead to loss of ER resident proteins, in a process termed exodosis. Therapeutic compounds capable of attenuating the redistribution of ER proteins under pathological conditions may slow or stop disease progression. To identify such compounds, we performed a quantitative high-throughput screen (qHTS) using the SERCaMP assay, which monitors secretion of ER resident proteins triggered by calcium depletion.
SERCaMP was initially developed as a reporter of ER calcium homeostasis using a Gaussia luciferase with a modified signal peptide and carboxy-terminus (GLuc-SERCaMP), modifications that confer secretion of the reporter in response to ER calcium depletion (Henderson et al., 2014). The assay was used to screen 9,501 compounds, including a collection of drugs approved by the FDA (US), EMA (EU), NHI (Japan), and HC (Canada) regulatory agencies (Huang et al., 2011). Since the SERCaMP reporter reflects the exodosis phenomenon (Trychta et al., 2018a), compounds identified in the screen have the potential to prevent exodosis by different mechanisms such as stabilizing ER calcium or augmenting ERS retrieval.
1. Henderson, M.J., Wires, E.S., Trychta, K.A., Richie, C.T., and Harvey, B.K. (2014). SERCaMP: a carboxy-terminal protein modification that enables monitoring of ER calcium homeostasis. Mol Biol Cell 25, 2828-2839.
2. Huang, R., Southall, N., Wang, Y., Yasgar, A., Shinn, P., Jadhav, A., Nguyen, D.T., and Austin, C.P. (2011). The NCGC pharmaceutical collection: a comprehensive resource of clinically approved drugs enabling repurposing and chemical genomics. Sci Transl Med 3, 80ps16.
3. Trychta, K.A., Back, S., Henderson, M.J., and Harvey, B.K. (2018a). KDEL Receptors Are Differentially Regulated to Maintain the ER Proteome under Calcium Deficiency. Cell Rep 25, 1829-1840 e1826.
SEQUENCE No. (1, 2, 3, etc.); […] (e.g., Cells, Incubation, Reagent, etc.); VALUE and DESCRIPTION.
1; Reagent; 5 uL; 1000 SH-SY5Y cells per wells
3; Compound; 23 nL; Control inhibitor / compound library
5; Reagent; 100 nM; Thapsigargin
7; Reagent; 1 uL; 0.5x coelenterazine
8; Detection; Luminescence; ViewLux imaging system
NOTES (numbers refer to sequence above)
1; SH-SY5Y human neuroblastoma cells stably expressing the constitutively secreted GLuc (SH-SY5Y-GLuc-NoTag) cells were seeded in 1,536 well white tissue culture treated plates (Corning, Cat# 7464) in DMEM-high glucose-sodium pyruvate (ThermoFisher Scientific, Cat #10569) supplemented with 10% bovine growth serum (Hyclone), 10 U/ml penicillin (Gibco), 10 ug/ml streptomycin (Gibco), and 20 mM HEPES.
2; Assay plates were incubated for 5 hour at 37C in a humidified incubator containing 5% CO2.
4; Cells were then incubated for 19 hours at 37C, 5% CO2.
5; Thapsigargin was added at 100 nM to deplete ER calcium stores.
6; Cells were incubated for 4 hour (37 °C, 5% CO2)
7; Gaussia luciferase in the medium was measured by adding 1 ul of 0.5x coelenterazine (final concentration 0.07x) prepared in Gaussia Luciferase Glow Assay Buffer (Pierce), without addition of the Cell Lysis Buffer Reagent.
8; Luminescence was measured using a ViewLux CCD imaging system (Perkin Elmer) equipped with clear filters. […] The same controls were also used for the calculation of the Z' factor, a measure of assay quality control, as previously described (Zhang et al., 1999). For the initial validation of activity in the SERCaMP assays, hits from the primary screen were assayed again at 11-concentrations (1.3 nM - 76.6 uM). SH-SY5Y-GLuc-SERCaMP cells were assayed for ER Ca2+ depletion as outlined above.
1. Zhang, J.H., Chung, T.D., and Oldenburg, K.R. (1999). […]
Potency is the fitted concentration of half-maximal effect.

| Compound | Potency | activity change, negative = inhibition |
| --- | --- | --- |
| COCCn1c(=O)c(CCc2ccccc2)nc2cnc(N3CCNCC3)nc21 | inactive | – |
| COc1ccc(-n2c(=O)c(-c3ccccc3)nc3cnc(N4CCN(C)CC4)nc32)cc1 | inactive | – |
| O=S(=O)(c1ccccc1)N1CCC[C@@]2(CCN(c3ccncc3)C2)C1 | inactive | – |
| CN1CCN(c2ncc3nc(-c4ccccc4)c(=O)n(CCc4ccccc4)c3n2)CC1 | inactive | – |
| COCCn1c(=O)c(-c2ccc(Cl)cc2)nc2cnc(OC)nc21 | inactive | – |
| COc1cccc(Cn2c(=O)c(C)nc3cnc(N4CCNCC4)nc32)c1 | 28.2 µM (active) | – |
| Cc1nc2cnc(N3CCNCC3)nc2n(Cc2ccc(F)cc2)c1=O | inactive | – |
| COCCn1c(=O)c(-c2ccccc2)nc2cnc(N3CCNCC3)nc21 | inactive | – |
| CN1CCN(c2ncncc2-c2ccccc2C(F)(F)F)CC1 | inactive | – |
| Cc1ccccc1-c1nc(N2CCNCC2)c2ccccc2n1 | inactive | – |
| CN1CCN(c2ncnc3ccc(-c4ccccc4C#N)cc23)CC1 | inactive | – |
| Cc1nc2cnc(N3CCNCC3)nc2n(Cc2cccs2)c1=O | inactive | – |
| Clc1ccccc1-c1nc(N2CCNCC2)c2ccccc2n1 | inactive | – |
| O=C(c1cc(C(F)(F)F)cc(C(F)(F)F)c1)N1CCC2(CC1)CCN(c1ccccn1)CC2 | inactive | – |
| CCNc1ncc2nc(CCc3ccccc3)c(=O)n(-c3ccccc3)c2n1 | inactive | – |
| COc1ccc(-n2c(=O)cnc3cnc(N4CCNCC4)nc32)cc1 | inactive | – |
| CN1CCN(c2ncnc3ccc(-c4ccccc4Cl)cc23)CC1 | inactive | – |
| COCCn1c(=O)c(CCc2ccccc2)nc2cnc(N3CCN(C)CC3)nc21 | inactive | – |
| C1CCC[C@H]2CCCN3CC[C@H](CCCCCC[C@@H]4CCCN5CC[C@H](CC1)OC45)OC23 | – | 16.2% [at 9.46 µM] (inactive) |
| Cc1ccc(-n2c(C)cc(/C=N/NC(=O)c3ccncc3)c2C)cc1C | inactive | – |

| Compound | Potency | activity change, negative = inhibition |
| --- | --- | --- |
| COCCn1c(=O)c(-c2ccc(Cl)cc2)nc2cnc(OCc3ccccc3)nc21 | inactive | – |
| CC(C)(c1cc(Br)c(O)c(Br)c1)c1cc(Br)c(O)c(Br)c1 | inactive | – |
| Cc1ccccc1-c1nccc(Nc2ccc(F)cc2)n1 | inactive | – |
| COc1cc(OC)cc(C(=O)N2CCN(Cc3ccccc3C(F)(F)F)CC2)c1 | inactive | – |
| COc1ccccc1-c1cncnc1NCCN1CCOCC1 | inactive | – |
| CN(C)c1ccc(-c2nccc(NCCN3CCOCC3)n2)cc1 | inactive | – |
| c1cncc(-c2nc(N3CCNCC3)c3ccccc3n2)c1 | inactive | – |
| COc1cccc(Cn2c(=O)c(-c3ccccc3)nc3cnc(N4CCNCC4)nc32)c1 | inactive | – |
| CCC(C)C(N)C(=O)NC(CC(N)=O)C(=O)NC(CC(C)C)C(=O)NC(CCCCN)C(=O)NC(C)C(=O)NC(CC(C)C)C(=O)NC(C)C(=O)NC(C)C(=O)NC(CC(C)C)C(=O)NC(C)C(=O)NC(CCCCN)C(=O)NC(CCCCN)C(=O)NC(C(=O)NC(CC(C)C)C(N)=O)C(C)CC (stereo not given) | inactive | – |
| N#CCCn1c(=O)c(-c2ccc(Cl)cc2)nc2cnc(OCc3ccccc3)nc21 | inactive | – |
| CCCCCCCCCCCCc1ccccc1O | inactive | – |
| CN1CCN(c2nc(-c3ccc4c(c3)OCO4)nc3ccccc23)CC1 | inactive | – |
| CN1CCN(c2ncc3nc(-c4ccccc4)c(=O)n(-c4ccccc4)c3n2)CC1 | inactive | – |
| COc1ccc(-c2nc3cnc(N4CCNCC4)nc3n(-c3ccccc3)c2=O)cc1 | inactive | – |
| O=C(O)/C=C/C(=O)Nc1ccc(OC(F)(F)Cl)cc1 | inactive | – |
| O=c1c(-c2cc(F)cc(F)c2)nc2cnc(N3CCNCC3)nc2n1-c1ccccc1 | inactive | – |
| COc1ccc(-n2c(=O)c(-c3ccccc3)nc3cnc(N4CCNCC4)nc32)cc1 | inactive | – |
| CN1CCN(c2nc(-c3cccc(C#N)c3)nc3ccccc23)CC1 | inactive | – |
| COc1cccc(Cn2c(=O)c(C)nc3cnc(N4CCN(C)CC4)nc32)c1 | inactive | – |
| O=c1c(-c2cccs2)nc2cnc(N3CCNCC3)nc2n1CCc1ccccc1 | inactive | – |
